Laboratory results taken from PubChem BioAssay (NCI).
This is part of a sample that, as a whole, favours compounds with a hit. Of some 79,000 tested, about 15% had one in any assay. Active and inactive are the calls of the source. Rule as the data show it: active = growth inhibition above about 70%; inactive = the rest.

Experiments:
[1] = NCI Yeast Anticancer Drug Screen. Data for the rad52 strain (AID 147);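 also: 0% = growth of vehicle-treated control cultures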; conditions: S. cerevisiae rad52 mutant growth inhibition, active compounds read high
Method in brief: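 DNA repair-defective yeast; compound exposure; growth scored against vehicle controls.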

[2] = NCI Yeast Anticancer Drug Screen. Data for the wt1 strain (AID 149);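 also: 0% = growth of vehicle-treated wt1 cultures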; conditions: S. cerevisiae wt1 strain (SPY 50644) growth inhibition, active compounds read high
Method in brief: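 Compounds are added to wt1 yeast cultures. Growth is then measured. Inhibition is expressed relative to vehicle-treated controls.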

[3] = NCI Yeast Anticancer Drug Screen. Data for the rad50 strain (AID 155);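 also: 0% = growth of vehicle-only cultures of the same strain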; conditions: S. cerevisiae rad50 strain growth inhibition, active compounds read high
Method in brief: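 Inhibition values express reduced yeast growth in compound-treated cultures relative to vehicle-treated controls.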

[4] = NCI Yeast Anticancer Drug Screen. Data for the mec2-1 strain (AID 157); conditions: S. cerevisiae mec2-1 strain, active compounds read high
Method in brief: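 Growth inhibition is read against vehicle-treated controls after compound exposure of the mec2-1 yeast strain, which is defective in DNA damage repair or cell cycle control.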

[5] = NCI Yeast Anticancer Drug Screen. Data for the rad14 strain (AID 159);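 also: 0% = growth of vehicle-treated control cultures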; conditions: S. cerevisiae rad14 strain growth inhibition, active compounds read high
Method in brief: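 A mutant yeast strain defective in DNA damage repair is treated with compound; inhibition of its growth is scored against untreated, vehicle-exposed cultures.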

[6] = NCI Yeast Anticancer Drug Screen. Data for the sgs1 mgt1 strain (AID 161);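 also: 0% = growth of cultures given vehicle only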; conditions: S. cerevisiae sgs1 mgt1 strain, active compounds read high
Method in brief: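 Yeast cells carrying a defined DNA-repair defect were exposed to test compounds. Growth inhibition was measured relative to vehicle-treated controls.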

[7] = NCI Yeast Anticancer Drug Screen. Data for the CLN2oe strain (AID 163);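 also: 0% = growth of vehicle-only control cultures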; conditions: S. cerevisiae CLN2oe strain, active compounds read high
Method in brief: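 Compound-treated yeast; growth vs vehicle ctrl = % inhibition. Genetically altered strain (cell-cycle control).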

[8] = NCI Yeast Anticancer Drug Screen. Data for the cln2 rad14 strain (AID 165);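 also: 0% = growth equal to vehicle treated cultures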; conditions: S. cerevisiae cln2 rad14 strain, active compounds read high
Method in brief: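 Growth inhibition, relative to vehicle-treated controls, is the read-out. The test organism is a yeast strain with defined genetic alterations, cln2 rad14.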

[9] = NCI Yeast Anticancer Drug Screen. Data for the bub3 strain (AID 167); conditions: S. cerevisiae bub3 mutant strain, active compounds read high
Method in brief: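 Steps: expose the mutant yeast strain to compound; grow alongside vehicle-treated cultures; measure growth; express inhibition against the vehicle cultures.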

[10] = NCI Yeast Anticancer Drug Screen. Data for the wt2 strain (AID 169);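 also: 0% = growth of vehicle-treated yeast cultures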; conditions: S. cerevisiae wt2 strain growth inhibition, active compounds read high
Method in brief: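 Compound exposure of yeast; growth compared with vehicle controls; inhibition reported.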

[11] = NCI Yeast Anticancer Drug Screen. Data for the mlh1 strain (AID 171);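 also: 0% = growth of vehicle-treated control cultures of the same strain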; conditions: S. cerevisiae mlh1 strain growth inhibition, active compounds read high
Method in brief: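 Compounds are applied to a genetically altered yeast strain, and its growth is compared with that of vehicle-treated cultures to give percent inhibition.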

[12] = NCI Yeast Anticancer Drug Screen. Data for the sgs1 strain (AID 173);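 also: 0% = growth of vehicle-only control cultures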; conditions: S. cerevisiae sgs1 mutant, active compounds read high
Method in brief: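 Compounds applied to genetically altered yeast; growth compared with vehicle-treated cultures to give % inhibition.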

[13] = NCI Yeast Anticancer Drug Screen. Data for the mlh1 rad18 strain (AID 175); conditions: S. cerevisiae mlh1 rad18 strain growth inhibition, active compounds read high
Method in brief: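 Cells of a genetically altered yeast strain, deficient in DNA damage repair, were treated with compound. Their growth was then compared with that of vehicle-treated cultures to give inhibition.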

[14] = NCI Yeast Anticancer Drug Screen. Data for the rad18 strain (AID 177); conditions: S. cerevisiae rad18 mutant growth inhibition, active compounds read high
Method in brief: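 Compounds are applied to a repair-deficient yeast strain, and growth is compared with that of vehicle-treated cultures to give percent inhibition.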

[15] = at 5.0 µM (retest, dose inferred, filed as 0.5)
[16] = at 50.0 µM (retest, dose inferred, filed as 5.0)

Measured: growth inhibition

O=C1C=CC(=O)N1c1ccc(I)cc1
active: [1]; at 11.0 µM 97% | [1]; at 33.0 µM 99% | [1]; at 100.0 µM 98% | [2]; at 11.0 µM 96% | [2]; at 33.0 µM 99% | [2]; at 100.0 µM 98% | [3]; at 11.0 µM 96% | [3]; at 33.0 µM 98% | [3]; at 50.0 µM 92% | [3]; at 100.0 µM 98% | [4]; at 11.0 µM 99% | [4]; at 33.0 µM 99% | [4]; at 50.0 µM 93.7% | [4]; at 100.0 µM 100% | [5]; at 11.0 µM 97% | [5]; at 33.0 µM 99% | [5]; at 100.0 µM 98% | [6]; [15] 97% | [6]; [16] 100% | [6]; at 50.0 µM 93.6% | [7]; at 11.0 µM 96% | [7]; at 33.0 µM 100% | [7]; at 100.0 µM 99% | [8]; [16] 100% | [8]; at 50.0 µM 92.1% | [9]; [15] 100% | [9]; at 11.0 µM 98% | [9]; at 33.0 µM 99% | [9]; [16] 99% | [9]; at 50.0 µM 92.4% | [9]; at 100.0 µM 98% | [10]; at 11.0 µM 81% | [10]; at 33.0 µM 100% | [10]; at 100.0 µM 99% | [11]; at 11.0 µM 98% | [11]; at 33.0 µM 100% | [11]; at 100.0 µM 99% | [12]; at 3.7 µM 76% | [12]; at 11.0 µM 100% | [12]; at 33.0 µM 100% | [12]; at 100.0 µM 100% | [13]; [16] 72% | [13]; at 50.0 µM 92.2% | [14]; at 33.0 µM 99% | [14]; at 100.0 µM 99%
inactive: [1]; at 1.2 µM 12% | [1]; at 3.7 µM 26% | [2]; at 1.2 µM -9% | [2]; at 3.7 µM 33% | [3]; at 1.2 µM 21% | [3]; at 3.7 µM 37% | [3]; [15] 26% | [3]; [16] 54% | [4]; at 1.2 µM 12% | [4]; at 3.7 µM 41% | [4]; [15] 31% | [4]; [16] 65% | [5]; at 1.2 µM 11% | [5]; at 3.7 µM 28% | [7]; at 1.2 µM 13% | [7]; at 3.7 µM 26% | [8]; [15] 56% | [9]; at 1.2 µM 5% | [9]; at 3.7 µM 15% | [10]; at 1.2 µM -2% | [10]; at 3.7 µM 16% | [11]; at 1.2 µM 13% | [11]; at 3.7 µM 40% | [12]; at 1.2 µM 29% | [13]; [15] 17% | [14]; at 1.2 µM 27% | [14]; at 3.7 µM 35% | [14]; at 11.0 µM 49%
